Sampled rows, rich in hits. Any-hit rate of the full collection: about 3.5%.
UGM FP inh: blocks M. tuberculosis UGM enzyme; P9WIQ1; purified UGM, fluorescence polarization probe displacement; inhibition, % at 10 µM; hit rate 0.06% among 320,000; AID 504406; in the data active = inhibition above about 10%, passing the limit was not always enough; inconclusive = no clear call, values can overlap the other calls
Rv3671c protease: inhibits the M. tuberculosis serine protease Rv3671c; hit rate 0.048% among 320,000; inhibition, % at 5.96 µM; P9WHR9; AID 2606; in the data active = inhibition above about 38%;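 also: extracellular domain of Rv3671c used as enzyme; 0% = enzyme with DMSO and 100% = no enzyme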
Target sequence (P9WHR9 whole entry, looked up, the tested form may be a part): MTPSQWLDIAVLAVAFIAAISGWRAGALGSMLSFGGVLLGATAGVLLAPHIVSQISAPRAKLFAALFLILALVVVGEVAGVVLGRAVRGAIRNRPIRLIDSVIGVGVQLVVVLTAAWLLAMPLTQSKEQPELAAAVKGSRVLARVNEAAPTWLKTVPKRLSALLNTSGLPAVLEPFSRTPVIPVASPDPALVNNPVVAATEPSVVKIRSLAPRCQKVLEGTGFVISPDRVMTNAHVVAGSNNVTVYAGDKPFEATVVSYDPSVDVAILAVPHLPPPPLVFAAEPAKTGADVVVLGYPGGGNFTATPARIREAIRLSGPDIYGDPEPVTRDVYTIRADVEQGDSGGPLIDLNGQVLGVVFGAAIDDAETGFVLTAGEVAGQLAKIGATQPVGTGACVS
FBA Mtb inh: Mtb fructose-bisphosphate aldolase inhibition; P9WQA3; purified M. tuberculosis FBA, fluorescence read-out; inhibition, % at 1 µM; hit rate 2.3% among 360,000; AID 588726;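 also: 0% = vehicle and 100% = reference inhibitor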
GDH-TPI counter-1: inhibits GDH-TPI coupling enzymes, artifact for Mtb FBA screen. GDH-TPI coupled enzyme counterscreen, NADH absorbance. inhibition, % at 4.8 µM. hit rate 1.2% among 360,000; in the data active = inhibition above about 30%;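 also: 0% = DMSO wells and 100% = wells lacking the enzyme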
Mtb hypoxia inh: inhibitors of hypoxia-regulated fluorescent reporter in Mycobacterium tuberculosis; M. tuberculosis hypoxia-regulated fluorescent reporter, fluorescence; fluorescence inhibition, % (test concentration not listed); hit rate 0.1% among 300,000; in the data active = fluorescence inhibition mostly above about 23%, no sharp cut-off; inactive = mostly below about 17%
FadD28 FP inh: inhibitors of Mycobacterium tuberculosis FadD28 bisubstrate binding | FadD28 bisubstrate probe binding, fluorescence polarization | inhibition, % at 12.5 µM | hit rate 0.22% among 360,000 | AID 588549; in the data active = inhibition above about 8.5%, passing the limit was not always enough; inconclusive = no clear call, values can overlap the other calls
Mtb FBA inh conf: confirmation of M. tuberculosis fructose-bisphosphate aldolase inhibitors | hit rate 78% among 5,600 | inhibition, % at 1 µM | shares compounds with FBA Mtb inh | purified M. tuberculosis FBA, fluorescence read-out;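 also: 0% = vehicle wells and 100% = reference inhibitor wells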
GDH-TPI counter-2: inhibits GDH-TPI coupling enzymes, flagging Mtb FBA hits; shares compounds with FBA Mtb inh; hit rate 81% among 5,600; GDH-TPI coupled enzyme counterscreen, fluorescence; inhibition, % at 1 µM; in the data active = inhibition above about 10%
* = called active by the depositor; ? = inconclusive; / = no result shown; + = active, no number. Rule as the data show it, unless noted: active = inhibition above about 27%; inactive = the rest.

SMILES	UGM FP inh	Rv3671c protease	FBA Mtb inh	GDH-TPI counter-1	Mtb hypoxia inh	FadD28 FP inh	Mtb FBA inh conf	GDH-TPI counter-2
Cc1cccc(Cc2c(C)nc3c(C(=O)NCc4ccco4)cnn3c2C)c1	-2	-13	31*	5	-3	0	194*	148*
c1cc(-c2cc3nc(NCC4CC4)ccn3n2)ccc1OCCN1CCOCC1	/	/	37*	-2	/	-1	69*	72*
CC(=O)OC[C@H]1O[C@@H](Sc2cccc3cccnc23)[C@H](OC(C)=O)[C@@H](OC(C)=O)[C@H]1OC(C)=O	2	3	35*	-1	5	-2	67*	83*
NC(Cn1cncn1)=NNC(=O)c1ccc(Cl)cc1Cl	/	/	/	/	-6	/	/	/
O=C(Cn1nc2ccccc2n1)NN=Cc1ccc(F)cc1	/	/	/	/	2	/	/	/
N#Cc1ccc(C(=O)NN=Cc2cn(CC(=O)O)c3ccccc23)c(F)c1	/	/	/	/	5	/	/	/
Cc1[nH]n(S(=O)(=O)Cc2ccccc2)c(=O)c1N=Nc1ccccc1Cl	0	7	40*	-5	24	-4	-4	-6
CC1(C)CC(=O)CC(=NNC(=O)c2cccs2)C1	/	/	/	/	19	/	/	/
Cn1c(O)c(C=NC2CCN(Cc3ccccc3)CC2)c(=O)[nH]c1=O	-2	1	-5	0	12	-3	/	/
COc1cc(C=NNC(=O)c2cnccn2)cc(OC)c1OC	/	/	/	/	2	/	/	/
O=C(Nc1nnc2n1CCS2)c1ccc(Br)o1	0	3	105*	-8	/	1	127*	76*
CNc1cccc(-c2cccc(O)c2)n1	/	/	18	-3	/	-2	/	/
S=c1[nH]nc(-c2ccco2)n1N=Cc1ccc(Cl)cc1Cl	/	/	/	/	10	/	/	/
COc1cc(C=NNC(=O)COc2ccccc2C)ccc1OC(=O)c1cccs1	/	/	/	/	10	/	/	/
O=C(COc1ccccc1[N+](=O)[O-])NN=Cc1ccc(O)cc1	/	/	/	/	10	/	/	/
Oc1c(Br)cc(C=Nn2c(-c3ccccc3)n[nH]c2=S)cc1Br	/	/	/	/	10	/	/	/
CC1(C)Cc2nc3sc4c(N(CCO)CCO)nnnc4c3cc2CO1	0	8	36*	1	19	1	+	188*
Cc1[nH]n(-c2ccccc2)c(=O)c1C=Nc1ccc2[nH]c(=O)[nH]c2c1	-1	-6	2	15	/	-2	/	/
O=C(Cc1ccccc1)Nc1ccc2c(c1)C(=O)N(CC1CCCO1)C2=O (centres undefined)	0	2	31*	1	10	-3	149*	99*
Cc1ccccc1C1N=C2Oc3ccccc3C=C2C(=O)N1 (centres undefined)	/	/	96*	/	/	-2	70*	52*
Cc1ccc(CN2CC(C(=O)Nc3ccc(C)c(S(=O)(=O)N4CCCCC4)c3)CC2=O)cc1 (centres undefined)	/	/	3	7	-3	-2	/	/
CCOC(=O)N1CCC(NC(=O)CSCc2nc(-c3sccc3C)oc2C)CC1	2	2	40*	16	6	-1	1	-1
Cc1ccc2c(c1)COc1c3ccc(C(=O)N[C@@H](C)CO)cc3nn1-2	-2	-9	34*	21	/	-1	+	+
Cc1ccc(NC(=O)CCC(=O)NN=C/C=C/c2ccccc2)cc1	/	/	/	/	-7	/	/	/
O=C1CC(C(=O)Nc2ccc(Cl)c(Cl)c2)S/C(=N\N=C\c2ccco2)N1 (centres undefined)	2	-66	0	14	/	0	/	/
CCCN(CCC)CCNC(=O)c1cc2c(-c3ccc(Cl)cc3)nn(C)c2s1	1	-12	50*	11	0	-14	163*	120*
O=C(c1ccc2c3c(cccc13)CC2)C1CCCN(C(=O)c2ccc[n+]([O-])c2)C1 (centres undefined)	-1	-10	29*	16	13	0	+	165*
Cc1c(C)c2ccc(OCC(=O)c3ccccc3)cc2oc1=O	1	3	2	18	-3	1	/	/
CCOc1ccc(C=NOCC(=O)NCc2cccs2)cc1	/	/	/	/	-3	/	/	/

High-throughput results deposited in PubChem BioAssay by several laboratories.
